Experimental data taken from PMC4336329 (PLoS ONE, 2015).
In all, about 310,000 compounds went through this assay and about 14,000 (4.5%) showed an effect of 50% or more. The effect is printed as a negative number. Many of the other results were omitted from the sample, so strong results are more common in it than they were.

Target: human ether-à-go-go-related gene (hERG) potassium channel (human, UniProt Q12809)
Assay: primary screen, population patch clamp on CHO cells stably expressing hERG; higher = less effect of the substance
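Also: peak tail current of the secondary pulse compared with the same well before compound.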

human ether-à-go-go-related gene (hERG) potassium channel, sequence (Q12809 whole entry, looked up): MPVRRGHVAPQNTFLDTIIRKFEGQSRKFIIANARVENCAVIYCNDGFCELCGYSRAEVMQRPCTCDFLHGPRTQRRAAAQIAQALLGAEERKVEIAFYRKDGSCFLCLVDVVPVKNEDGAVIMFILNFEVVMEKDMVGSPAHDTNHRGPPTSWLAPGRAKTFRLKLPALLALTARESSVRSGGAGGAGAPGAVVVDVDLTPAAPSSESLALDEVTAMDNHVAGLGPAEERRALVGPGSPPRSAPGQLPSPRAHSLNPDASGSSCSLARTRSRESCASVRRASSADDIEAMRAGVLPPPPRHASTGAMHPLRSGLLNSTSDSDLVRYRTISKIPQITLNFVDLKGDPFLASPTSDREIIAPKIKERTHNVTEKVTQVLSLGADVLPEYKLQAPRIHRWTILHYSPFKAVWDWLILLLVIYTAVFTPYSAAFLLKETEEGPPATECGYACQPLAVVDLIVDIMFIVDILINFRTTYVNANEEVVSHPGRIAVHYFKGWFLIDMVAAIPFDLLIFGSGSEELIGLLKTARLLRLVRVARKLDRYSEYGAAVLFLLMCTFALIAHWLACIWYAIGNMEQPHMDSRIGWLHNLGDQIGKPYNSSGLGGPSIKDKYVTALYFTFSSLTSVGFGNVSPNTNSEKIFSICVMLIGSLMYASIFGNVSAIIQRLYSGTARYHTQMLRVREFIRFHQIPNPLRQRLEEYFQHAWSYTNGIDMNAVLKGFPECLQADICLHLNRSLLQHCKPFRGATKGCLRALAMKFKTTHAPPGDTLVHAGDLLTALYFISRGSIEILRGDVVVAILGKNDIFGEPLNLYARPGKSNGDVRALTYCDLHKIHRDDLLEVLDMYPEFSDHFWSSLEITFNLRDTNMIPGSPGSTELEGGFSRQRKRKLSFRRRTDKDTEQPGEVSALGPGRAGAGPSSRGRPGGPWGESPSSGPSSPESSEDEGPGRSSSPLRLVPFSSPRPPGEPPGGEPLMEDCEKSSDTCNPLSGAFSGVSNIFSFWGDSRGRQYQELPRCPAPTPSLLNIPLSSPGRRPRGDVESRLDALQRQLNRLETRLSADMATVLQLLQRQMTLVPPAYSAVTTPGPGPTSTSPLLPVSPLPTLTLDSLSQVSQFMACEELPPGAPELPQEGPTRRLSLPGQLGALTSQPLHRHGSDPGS

Question: With `Cc1ccc(C(=O)NNC(=O)C2CCN(c3nc(C)cc(C)n3)CC2)cc1` as the compound, how does the “hERG current change (%, negative = inhibition) at 10uM” value read?
Answer: 4.83%

Question: How did the “hERG current change (%, negative = inhibition) at 10uM” value turn out when `COC(=O)Cn1cnc2scc(-c3ccc(C)cc3)c2c1=O` was run?
Answer: 7.31%

Question: `N/C(=N\OC(=O)CCC1CCCCC1)c1cccc([N+](=O)[O-])c1` was tested. Which “hERG current change (%, negative = inhibition) at 10uM” value did it give?
Answer: -15.1%

Question: `O=C(CCNC(=O)c1ccc([N+](=O)[O-])cc1)Nc1cccc(S(=O)(=O)N2CCCCC2)c1` was tested. Which “hERG current change (%, negative = inhibition) at 10uM” value did it give?
Answer: -55.2%

Question: Which “hERG current change (%, negative = inhibition) at 10uM” value does the source give for `COc1ccc(-c2cc(COc3ccccc3)on2)cc1` here?
Answer: 36.1%

Question: How did the “hERG current change (%, negative = inhibition) at 10uM” value turn out when `COC(CNC(=O)c1ccc2c(c1)nc(C)n2-c1cccc(C)c1)OC` was run?
Answer: 0.933%

Question: `CC(C)Oc1ccc(C2CC(=O)N(Nc3ccc([N+](=O)[O-])cc3[N+](=O)[O-])C2=O)cc1` (stereo not shown) was tested. Which “hERG current change (%, negative = inhibition) at 10uM” value did it give?
Answer: -15.6%

Question: Which “hERG current change (%, negative = inhibition) at 10uM” value does the source give for `CCN(c1ccccc1)S(=O)(=O)c1ccc(Oc2ccc(-n3ccnc3)cc2)nc1` here?
Answer: -77.4%

Question: For `CCCCn1c(SCC(=O)c2ccccc2)nc2ccsc2c1=O`, which “hERG current change (%, negative = inhibition) at 10uM” value is on record?
Answer: 1.38%

Question: With `Cc1ccc(NC(=O)c2ccc(CSc3nnnn3C)cc2)cc1` as the compound, how does the “hERG current change (%, negative = inhibition) at 10uM” value read?
Answer: -15.3%

Question: Which “hERG current change (%, negative = inhibition) at 10uM” value does the source give for `CCC(C(=O)Nc1ccc([N+](=O)[O-])cn1)c1ccccc1` (stereo not shown) here?
Answer: -67.4%

Question: With `Cc1ccc2cc(CN(CC3CCCO3)C(=S)NCc3ccco3)c(=O)[nH]c2c1C` (stereo not shown) as the compound, how does the “hERG current change (%, negative = inhibition) at 10uM” value read?
Answer: -40.8%

Question: How did the “hERG current change (%, negative = inhibition) at 10uM” value turn out when `COc1ccc(CNC(=O)Nc2ccc([N+](=O)[O-])cc2)cc1` was run?
Answer: 5.47%

Question: Which “hERG current change (%, negative = inhibition) at 10uM” value does the source give for `O=C(NCc1ccco1)C1CCN(C(=O)c2ccc([N+](=O)[O-])cc2)CC1` here?
Answer: -53%

Question: Which “hERG current change (%, negative = inhibition) at 10uM” value does the source give for `CCN(CC)C(=O)Cn1cc(S(=O)(=O)CC(=O)NCc2ccccc2)c2ccccc21` here?
Answer: -11.6%

Question: With `Fc1ccc(N2CCN(Cc3cn[nH]c3-c3ccccc3)CC2)cc1` as the compound, how does the “hERG current change (%, negative = inhibition) at 10uM” value read?
Answer: -59.2%

Question: Which “hERG current change (%, negative = inhibition) at 10uM” value does the source give for `COc1ccc(NS(=O)(=O)c2cc(-c3cnc(C4CC4)o3)ccc2C)cc1` here?
Answer: 6.02%

Question: With `CCCCn1c(O)c(C(CC)=NCc2ccco2)c(=O)[nH]c1=O` as the compound, how does the “hERG current change (%, negative = inhibition) at 10uM” value read?
Answer: -35.4%

Question: For `Cc1cc(C(=O)Nc2ccc3[nH]ccc3c2)no1`, which “hERG current change (%, negative = inhibition) at 10uM” value is on record?
Answer: 6.46%

Question: `CCOC(=O)CSc1nc2sc3c(c2c(=O)n1-c1ccc(OC)cc1)CCN(C)C3` was tested. Which “hERG current change (%, negative = inhibition) at 10uM” value did it give?
Answer: -5.76%

Question: Which “hERG current change (%, negative = inhibition) at 10uM” value does the source give for `CCOC(=O)C1CCCN(Cc2ccc(OC)c(OCc3ccccc3)c2)C1` (stereo not shown) here?
Answer: -46.1%

Question: With `COc1ccc(CNC(=O)CCn2c(=O)c3cccn3c3ccc(F)cc32)cc1` as the compound, how does the “hERG current change (%, negative = inhibition) at 10uM” value read?
Answer: -7.82%

Question: Which “hERG current change (%, negative = inhibition) at 10uM” value does the source give for `COc1ccc(OC)c2sc(N(CCCN(C)C)C(=O)c3ccc(S(=O)(=O)N4CCc5ccccc5C4)cc3)nc12.Cl` here?
Answer: -8.54%

Question: How did the “hERG current change (%, negative = inhibition) at 10uM” value turn out when `COc1ccc(CNC(=O)CN(C)Cc2ccc(C(C)(C)C)cc2)cc1.O=C(O)C(=O)O` was run?
Answer: -4.44%

Question: For `CC(C)C(=O)N1CCN(c2ccccc2NC(=O)Cc2ccc(Cl)cc2)CC1`, which “hERG current change (%, negative = inhibition) at 10uM” value is on record?
Answer: -69.7%

Question: How did the “hERG current change (%, negative = inhibition) at 10uM” value turn out when `Cc1sc2ncn(CC(=O)NCc3ccco3)c(=O)c2c1-c1ccccc1` was run?
Answer: -11.8%

Question: `CCCCOC(=O)NC1(C)CCS(=O)(=O)C1` (stereo not shown) was tested. Which “hERG current change (%, negative = inhibition) at 10uM” value did it give?
Answer: 27.1%

Question: For `Cc1ccc(NC(=S)N2CCCC2)cc1Cl`, which “hERG current change (%, negative = inhibition) at 10uM” value is on record?
Answer: 11.5%

Question: Which “hERG current change (%, negative = inhibition) at 10uM” value does the source give for `COc1ccc(C2=CC(c3ccc(C)cc3)n3nnnc3N2)cc1` (stereo not shown) here?
Answer: -6.67%

Question: Which “hERG current change (%, negative = inhibition) at 10uM” value does the source give for `CCN(Cc1ccc(OC)c(F)c1)C(=O)c1oc2ccccc2c1COC` here?
Answer: -54.6%

Question: `Cc1cc(C(=O)OCC(=O)NC2CCS(=O)(=O)C2)c(C)n1-c1ccccc1` (stereo not shown) was tested. Which “hERG current change (%, negative = inhibition) at 10uM” value did it give?
Answer: -6.8%

Question: `CCOC(=O)C1(CC2CCCCO2)CCN(S(=O)(=O)c2cc(C)cs2)CC1` (stereo not shown) was tested. Which “hERG current change (%, negative = inhibition) at 10uM” value did it give?
Answer: -59%

Question: With `N#Cc1ccccc1OCC(=O)N(Cc1nnc(-c2ccccc2Cl)o1)C1CC1` as the compound, how does the “hERG current change (%, negative = inhibition) at 10uM” value read?
Answer: -48.7%

Question: For `COCCNC(=O)c1cc(S(=O)(=O)N2CCCCC2)ccc1N1CCOCC1`, which “hERG current change (%, negative = inhibition) at 10uM” value is on record?
Answer: 1.23%

Question: How did the “hERG current change (%, negative = inhibition) at 10uM” value turn out when `CC(C)c1ncc(S(=O)(=O)c2ccc(C(F)(F)F)cn2)c(N)n1` was run?
Answer: 11.6%

Question: Which “hERG current change (%, negative = inhibition) at 10uM” value does the source give for `O=C(CCCc1nc2ccccc2s1)NCc1ccc(F)cc1` here?
Answer: -37.4%

Question: For `CCN(CC)C(=O)CSc1nnc([C@H](CCSC)NC(=O)OC(C)(C)C)o1`, which “hERG current change (%, negative = inhibition) at 10uM” value is on record?
Answer: -8.26%

Question: With `O=C(CN1CCN(S(=O)(=O)c2ccc(Cl)c(Cl)c2)CC1)N1CCCCC1` as the compound, how does the “hERG current change (%, negative = inhibition) at 10uM” value read?
Answer: -53.5%

Question: With `CCCCNC(=O)CSc1nc2ccc(N3CCOCC3)cc2c(=O)n1CCc1ccccc1` as the compound, how does the “hERG current change (%, negative = inhibition) at 10uM” value read?
Answer: -19.3%

Question: How did the “hERG current change (%, negative = inhibition) at 10uM” value turn out when `Cc1ccc(NC(=O)CN(C)Cc2ccc(F)cc2)c([N+](=O)[O-])c1` was run?
Answer: -17.8%

Question: With `COC(=O)c1[nH]c2cccc(OC)c2c1NC(=O)CN1CC2(C)CC1CC(C)(C)C2` (stereo not shown) as the compound, how does the “hERG current change (%, negative = inhibition) at 10uM” value read?
Answer: 9.92%

Question: How did the “hERG current change (%, negative = inhibition) at 10uM” value turn out when `CCOC(=O)c1c(CN2CCC(C)CC2)n(C)c2cc(Br)c(OC)cc12` was run?
Answer: 10.5%

Question: With `COc1cccc(CN(C)C(=O)C2CC(=O)N(c3ccc4c(c3)OCCO4)C2)c1` (stereo not shown) as the compound, how does the “hERG current change (%, negative = inhibition) at 10uM” value read?
Answer: 12.1%
